Consider 56 molecules from the supplement of paper PMC11537057.

Where a name gives a salt, the structure may show the parent alone. Hit rate of the full screen: of about 1,700 compounds, about 15 (0.9%) showed activity. Shown is part of a subset that was picked to be rich in actives. Values without a mark were called inactive.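 Rule for the calls: active = infection cut by 80% or more with cell growth above 90% in both runs; inactive = the rest.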

The test has as its system HSV-1 strain 17 YFP-ICP4 in A549. Kind of test: HSV-1 infection relative to DMSO (ICP4-YFP per H2B-RFP signal); higher = more viral infection (less antiviral activity), active = hit call of the paper. The note with it: 10 µM; 48 h; MOI: 0.1. Here is the method:
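Selleck FDA-approved library (L1300) screened in duplicate at 10 µM on A549 H2B-mRuby cells in 384-well plates, infected with HSV-1 strain 17 YFP-ICP4 at MOI 0.1 one hour before drug addition. Imaged after 2 days at 37°C. Cell growth (H2B-RFP) and infection (ICP4-YFP) are expressed as % of DMSO-treated wells. Hits: growth >90% and infection <20% of DMSO.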
On to `C[N+]1(C)[C@@H]2C[C@@H](OC(=O)C(O)(c3cccs3)c3cccs3)C[C@H]1[C@@H]1O[C@@H]12` [Tiotropium Bromide hydrate], for which the HSV-1 infection was 100%.
On to `CCOCCn1c(C2CCN(CCc3ccc(C(C)(C)C(=O)O)cc3)CC2)nc2ccccc21` [Bilastine], for which the HSV-1 infection was 107%.
For the molecule `CC1(C)S[C@@H]2[C@H](NC(=O)Cc3ccccc3)C(=O)N2[C@H]1C(=O)O.CCN(CC)CCOC(=O)c1ccc(N)cc1` [Penicillin G Procaine], the HSV-1 infection is 120%.
`Cc1cncc(CN2CCC(=C3c4ccc(Cl)cc4CCc4cccnc43)CC2)c1` [Rupatadine Fumarate]: the HSV-1 infection is 108%.
Consider `CO[C@H]1O[C@H](COS(=O)(=O)O)[C@@H](O[C@@H]2O[C@@H](C(=O)O)[C@@H](O[C@H]3O[C@H](COS(=O)(=O)O)[C@@H](O[C@@H]4O[C@H](C(=O)O)[C@@H](O[C@H]5O[C@H](COS(=O)(=O)O)[C@@H](O)[C@H](O)[C@H]5NS(=O)(=O)O)[C@H](O)[C@H]4O)[C@H](OS(=O)(=O)O)[C@H]3NS(=O)(=O)O)[C@H](O)[C@H]2OS(=O)(=O)O)[C@H](O)[C@H]1NS(=O)(=O)O` [Fondaparinux Sodium], for which the HSV-1 infection was 104%.
As for `O=c1c(-n2ccnn2)c[nH]n1-c1cc(N2CCOCC2)ncn1` [Molidustat (BAY 85-3934)], the HSV-1 infection was 81.4%.
Consider `CC(C)OC(=O)[C@H](C)N[P@](=O)(CO[C@H](C)Cn1cnc2c(N)ncnc21)Oc1ccccc1` [Tenofovir Alafenamide (GS-7340)], for which the HSV-1 infection is 2.77% (active).
Regarding `CC(C)OC(=O)OCOP(=O)(CO[C@H](C)Cn1cnc2c(N)ncnc21)OCOC(=O)OC(C)C` [Tenofovir Disoproxil Fumarate], the HSV-1 infection was 86.9%.
As to `CC(C)OC(=O)[C@H](C)N[P@](=O)(OC[C@H]1O[C@@H](n2ccc(=O)[nH]c2=O)[C@](C)(F)[C@@H]1O)Oc1ccccc1` [Sofosbuvir (PSI-7977, GS-7977)], the HSV-1 infection is 105%.
Then `CCN(C(=O)c1c(O)c2c(Cl)cccc2n(C)c1=O)c1ccccc1` [Laquinimod], with 117%.
In the case of `CC(=O)Nc1cccc(-n2c(=O)n(C3CC3)c(=O)c3c(Nc4ccc(I)cc4F)n(C)c(=O)c(C)c32)c1`, the HSV-1 infection was 43.8%.
For `Cc1ccccc1C(=O)Nc1ccc(C(=O)N2CCCC(O)c3cc(Cl)ccc32)c(C)c1` (stereo unspecified) [Tolvaptan], the HSV-1 infection was 68%.
`Cc1[nH]c2ccccc2c1CCNCc1ccc(/C=C/C(=O)NO)cc1` [Panobinostat (LBH589)]: the HSV-1 infection is 34.1%.
As for `CC(C)C[C@H](NC(=O)[C@@H](NC(=O)c1cccc(-c2ccccc2)n1)[C@@H](C)O)B(O)O`, the HSV-1 infection was 106%.
With `CN(C(=O)c1ccc(F)cc1C(F)(F)F)C1CCN(c2nnc(-c3ccnn3C)c3ccccc23)CC1`, the HSV-1 infection was 113%.
Take `Cc1cn([C@H]2O[C@@H](CO)[C@H](O)[C@H]2F)c(=O)[nH]c1=O` [Clevudine]: the HSV-1 infection was 114%.
Regarding `Cc1cn([C@H]2C[C@H](N=[N+]=[N-])[C@@H](CO)O2)c(=O)[nH]c1=O` [Zidovudine], the HSV-1 infection was 89.6%.
With `O=c1[nH]c(=O)n([C@H]2C[C@H](O)[C@@H](CO)O2)cc1C(F)(F)F` [Trifluridine], the HSV-1 infection is 20.6%.
As for `O=c1[nH]c(=O)n([C@H]2C[C@H](O)[C@@H](CO)O2)cc1I` [Idoxuridine], the HSV-1 infection is 2.44% (active).
For the molecule `O=c1[nH]c(=O)n([C@H]2C[C@H](O)[C@@H](CO)O2)cc1/C=C/Br` [Brivudine], the HSV-1 infection was 2.36% (active).
Regarding `Cc1cn([C@@H]2C[C@@H](O)[C@H](CO)O2)c(=O)[nH]c1=O` [Telbivudine], the HSV-1 infection is 139%.
As for `CCNC1(C(N)=O)CCN(c2ncnc3c2nc(-c2ccccc2Cl)n3-c2ccc(Cl)cc2)CC1`, the HSV-1 infection was 105%.
Then `O=C1C(CC[S+]([O-])c2ccccc2)C(=O)N(c2ccccc2)N1c1ccccc1` (racemic) [(+/-)-Sulfinpyrazone], with 111%; and `C=CN1CCCC1=O.II` [Povidone iodine], with 108%.
Consider `CCCCCOc1ccccc1/C(=C\SC)n1ccnc1` [Neticonazole Hydrochloride], for which the HSV-1 infection is 61.4%.
Take `CC(C)(C)C#Cc1cc(N(C(=O)[C@H]2CC[C@H](C)CC2)[C@H]2CC[C@H](O)CC2)c(C(=O)O)s1` [Lomibuvir (VX-222, VCH-222)]: the HSV-1 infection is 130%.
With `COc1cc2c(cc1OC)CN(CCc1ccc(NC(=O)c3cccc4c(=O)c5cccc(OC)c5[nH]c34)cc1)CC2` the figure was 135%.
Consider `COC(=O)N[C@H](C(=O)N1CC2(CC2)C[C@H]1c1nc(-c2ccc3c(c2)C(F)(F)c2cc(-c4ccc5[nH]c([C@@H]6[C@H]7CC[C@H](C7)N6C(=O)[C@@H](NC(=O)OC)C(C)C)nc5c4)ccc2-3)c[nH]1)C(C)C` [Ledipasvir (GS5885)], for which the HSV-1 infection is 105%.
`CCCCC[C@](C)(O)/C=C/[C@@H]1[C@@H](C/C=C\CCCC(=O)O)[C@@H](O)C[C@H]1O` [Carboprost]: the HSV-1 infection was 117%.
Consider `Nc1ncn([C@@H]2O[C@H](CO)[C@@H](O)[C@H]2O)c(=O)n1` [Azacitidine], for which the HSV-1 infection was 5.54% (active).
For the molecule `NC(=O)c1ncn([C@@H]2O[C@H](CO)[C@@H](O)[C@H]2O)c1O` [Mizoribine], the HSV-1 infection was 89.7%.
`NC(=O)c1ncn([C@@H]2O[C@H](CO)[C@@H](O)[C@H]2O)c1N` [AICAR (Acadesine)]: the HSV-1 infection was 67.6%.
On to `Nc1ccn([C@H]2CC[C@@H](CO)O2)c(=O)n1` [Zalcitabine], for which the HSV-1 infection is 98.8%.
Turning to `Nc1ncn([C@H]2C[C@H](O)[C@@H](CO)O2)c(=O)n1` [Decitabine], the HSV-1 infection was 7.64% (active).
Regarding `Nc1nc(Cl)nc2c1ncn2[C@H]1C[C@H](O)[C@@H](CO)O1` [Cladribine], the HSV-1 infection was 22.3%.
Consider `CC#CC(=O)N1CCC[C@H]1c1nc(-c2ccc(C(=O)Nc3ccccn3)cc2)c2c(N)nccn12` [Acalabrutinib (ACP-196)], for which the HSV-1 infection is 98.3%.
With `CNC(=O)CN(CCN(CCN(CC(=O)[O-])CC(=O)NC)CC(=O)[O-])CC(=O)[O-].O.[Gd+3]` [Gadodiamide Hydrate] the figure was 108%.
Consider `COc1ccc(C[C@@H](C)NC[C@H](O)c2ccc(O)c(NC=O)c2)cc1` [Arformoterol Tartrate], for which the HSV-1 infection is 112%.
For `Cn1cnc2c(F)c(Nc3ccc(Br)cc3Cl)c(C(=O)NOCCO)cc21` [Selumetinib (AZD6244)], the HSV-1 infection is 52.5%.
With `CNCc1cc(-c2ccccc2F)n(S(=O)(=O)c2cccnc2)c1` [Vonoprazan Fumarate (TAK-438)], the HSV-1 infection was 95.8%.
Then `CCCNS(=O)(=O)Nc1ncnc(OCCOc2ncc(Br)cn2)c1-c1ccc(Br)cc1` [Macitentan], with 93.1%; and `C[C@@H](O)[C@H]1C(=O)N2C(C(=O)OCOC(=O)C(C)(C)C)=C(SC3CN(C4=NCCS4)C3)[C@H](C)[C@H]12` [Tebipenem Pivoxil], with 92.2%; and `CC1CCC(C(C)C)C(O)C1` (single isomer, unassigned; (-)) [(-)-Menthol], with 99.1%.
Turning to `C[C@H](Cn1cnc2c(N)ncnc21)OCP(=O)(O)O` [Tenofovir], the HSV-1 infection was 119%.
Turning to `Nc1nc2c(ncn2COC(CO)CO)c(=O)[nH]1` [Ganciclovir], the HSV-1 infection is 2.93% (active).
Regarding `CC(C)[C@H](N)C(=O)OCCOCn1cnc2c(=O)nc(N)[nH]c21` [Valaciclovir HCl], the HSV-1 infection is 4.82% (active).
As for `Nc1nc2c(ncn2COCCO)c(=O)[nH]1` [Aciclovir], the HSV-1 infection is 3.03% (active).
Take `CC(C)[C@H](N)C(=O)OCC(CO)OCn1cnc2c(=O)[nH]c(N)nc21` (stereo partly specified) [Valganciclovir HCl]: the HSV-1 infection was 2.02% (active).
Then `Nc1ccn(C[C@@H](CO)OCP(=O)(O)O)c(=O)n1` [Cidofovir], with 45.8%; and `C=C1[C@H](CO)[C@@H](O)C[C@@H]1n1cnc2c(=O)[nH]c(N)nc21` [Entecavir Hydrate], with 12.1% (active).
Turning to `O=c1[nH]cnc2c1ncn2[C@H]1CC[C@@H](CO)O1` [Didanosine], the HSV-1 infection is 112%.
Then `C=C1[C@H](CO)[C@@H](O)C[C@@H]1n1cnc2c(=O)[nH]c(N)nc21` [Entecavir], with 7.02% (active); and `O=c1[nH]cnc2c1ncn2[C@@H]1O[C@H](CO)[C@@H](O)[C@H]1O` [Inosine], with 82.6%; and `N/N=c1\[nH][nH]/c(=N\N)c2ccccc12` [Dihydralazine sulphate], with 123%.
With `C1CNCCNCCNCCN1` [Cyclen], the HSV-1 infection was 105%.
Regarding `C=C1CCN([C@H](C)[C@](O)(Cn2cncn2)c2ccc(F)cc2F)CC1` [Efinaconazole], the HSV-1 infection is 93.8%.
